The list is not random: actives were taken first. Their share in the collection is about 2.1%.
TPT1 inhibitor: inhibitors of Candida albicans tRNA 2'-phosphotransferase TPT1; inhibition, % at 5 µM; recombinant caTPT1, FP RNA substrate dephosphorylation; hit rate 0.81% among 300,000;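 active = inhibition above the mean of all tested compounds plus 3 SD, set per screening campaign, cut at about 24% in these data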;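 note: plate controls were DMSO alone for no effect and ferristatin control at 100 nM for full effect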
Myeloid diff MLP: myeloid differentiation induction; calls only at 10 µM; ER-HoxA9 myeloid progenitors, lysozyme-GFP differentiation, flow cytometry; hit rate 1% among 360,000; AID 624256;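 active = normalized GFP-positive differentiation at or above the plate's own cutoff, the solvent-only control mean plus 3 SD; inconclusive = no clear call, values can overlap the other calls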;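 note: cells exposed to compound for four days before flow analysis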
HNF4A DNA FP: change in binding of human HNF4 alpha to DNA; AID 1224865; HNF4a-FITC DNA binding, fluorescence polarization, 1 h; activity change, % at 10 µM; P41235; hit rate 0.3% among 360,000; in the data active = activity change above about 30%, passing the limit was not always enough
Rpn11 inh: blocks the human proteasome subunit Rpn11; O00487; human 26S proteasome, Ub4-pepOG fluorescence polarization; 20S core pre-blocked with epoxomicin; inhibition, % at 20 µM; hit rate 0.59% among 360,000;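 active = inhibition at 20 µM, scaled to each plate's controls, above about 33%, limit read from the data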
caTPT1 confirm: TPT1 (C. albicans) inhibition, confirmation | shares compounds with TPT1 inhibitor | recombinant caTPT1, fluorescence polarization, RNase T1 coupled | inhibition, % at 5 µM | hit rate 74% among 2,400 | AID 2149;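 active = inhibition above the primary screen limit, the mean inhibition of all tested compounds plus 3 SD, cut at about 25% in these data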
RNase T1 inh: RNase T1 inhibition in TPT1 counter-screen. shares compounds with TPT1 inhibitor. hit rate 83% among 2,400. AID 2153. RNase T1 cleavage, fluorescence polarization, 1536-well. inhibition, % at 5 µM;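 active = inhibition above the solvent-only control well mean plus 3 SD, limit set per screening run, cut at about 23% in these data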;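 note: plate controls were DMSO wells with enzyme for no effect and wells without RNase T1 for full effect; inhibitors block cleavage so intact labeled substrate keeps polarization high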
Rpn11 inh conf: confirmation of human proteasome Rpn11 inhibitors | shares compounds with Rpn11 inh | AID 602318 | purified human 26S proteasome, Ub4-pepOG fluorescence polarization; proteasome pretreated with epoxomicin | inhibition, % at 20 µM | hit rate 29% among 1,900
MMP-2 inh: counter-screen for RPN11 inhibitors: inhibition of human MMP-2 | shares compounds with Rpn11 inh | recombinant MMP-2, FRET peptide cleavage fluorescence | inhibition, % at 20 µM | hit rate 4% among 1,900 | AID 602330;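 note: human MMP-2 activated beforehand with APMA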
Thrombin inh: counter-screen for RPN11 inhibitors: inhibition of bovine thrombin. shares compounds with Rpn11 inh. bovine thrombin cleavage of Ub4-pepOG, fluorescence polarization. inhibition, % at 20 µM. hit rate 13% among 1,900;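 active = mean inhibition at least 40% at 20 µM, or signal 3 deviations below plate average, so some actives read negative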;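 note: plate controls were thrombin with DMSO for no effect and buffer wells lacking thrombin for full effect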
Target sequence (P00735 whole entry, looked up): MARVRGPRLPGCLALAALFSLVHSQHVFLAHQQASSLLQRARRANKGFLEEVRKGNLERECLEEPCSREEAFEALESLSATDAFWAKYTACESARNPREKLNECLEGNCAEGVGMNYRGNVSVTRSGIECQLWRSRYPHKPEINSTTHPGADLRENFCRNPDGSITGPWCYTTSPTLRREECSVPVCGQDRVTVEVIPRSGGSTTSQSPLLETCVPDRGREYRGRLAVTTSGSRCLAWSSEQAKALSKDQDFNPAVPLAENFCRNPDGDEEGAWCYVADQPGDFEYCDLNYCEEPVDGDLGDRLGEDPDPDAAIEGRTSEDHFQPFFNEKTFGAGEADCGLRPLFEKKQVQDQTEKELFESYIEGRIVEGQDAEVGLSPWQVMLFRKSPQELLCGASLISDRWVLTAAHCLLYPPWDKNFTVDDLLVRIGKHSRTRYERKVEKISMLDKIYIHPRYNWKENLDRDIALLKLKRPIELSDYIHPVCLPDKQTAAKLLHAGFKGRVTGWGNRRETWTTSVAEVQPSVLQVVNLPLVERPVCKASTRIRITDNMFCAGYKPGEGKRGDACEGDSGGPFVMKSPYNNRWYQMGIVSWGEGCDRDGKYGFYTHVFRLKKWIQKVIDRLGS
An asterisk follows results filed as active. Cut-off read from the data, not from the text of the source, unless noted: active = inhibition above about 40%; inactive = the rest.

For Cc1nc2sc(-c3ccccc3)cc2c(=O)[nH]1 the results were TPT1 inhibitor 7, Myeloid diff MLP inactive, HNF4A DNA FP 14, Rpn11 inh 48*, Rpn11 inh conf 10, MMP-2 inh -24 and Thrombin inh -1.
COc1cc2c3nnc(-c4ccccc4)c-3cn(Cc3ccc(F)cc3)c2cc1OC was read as TPT1 inhibitor 9, Myeloid diff MLP inactive, HNF4A DNA FP 11 and Rpn11 inh 3.
CCOCCCNc1nc2c(C)cccn2c(=O)c1/C=C1\SC(=S)N(CC(C)C)C1=O was read as TPT1 inhibitor 52*, Myeloid diff MLP active, HNF4A DNA FP 57*, Rpn11 inh 75*, caTPT1 confirm 76*, RNase T1 inh 95*, Rpn11 inh conf 91*, MMP-2 inh 60* and Thrombin inh 72*.
CN1/C(=C/C=C(/C#N)C(N)=O)C(C)(C)c2ccccc21 was read as TPT1 inhibitor 87*, Myeloid diff MLP inconclusive, HNF4A DNA FP 36*, Rpn11 inh 43*, caTPT1 confirm 68*, RNase T1 inh 82*, Rpn11 inh conf 35, MMP-2 inh -35 and Thrombin inh 27.
O=[N+]([O-])c1ccc(N/N=C/c2cn(-c3ccccc3)nc2-c2ccccc2)cc1 was read as TPT1 inhibitor 118*, Myeloid diff MLP active, HNF4A DNA FP 28, Rpn11 inh 48*, caTPT1 confirm 103*, RNase T1 inh 111*, Rpn11 inh conf 26, MMP-2 inh -20 and Thrombin inh 10.
C(=N\NC1=Nc2cccc3cccc1c23)/c1cccnc1 was read as TPT1 inhibitor 26*, Myeloid diff MLP inactive, HNF4A DNA FP 40*, Rpn11 inh 70*, caTPT1 confirm 41*, RNase T1 inh 56*, Rpn11 inh conf 40*, MMP-2 inh -57 and Thrombin inh 23.
COc1cc(/C=C2\SC(=S)N(Nc3ncc(C(F)(F)F)cc3Cl)C2=O)ccc1O was read as TPT1 inhibitor 27*, Myeloid diff MLP inactive, HNF4A DNA FP 82*, Rpn11 inh 72*, caTPT1 confirm 32*, RNase T1 inh 43*, Rpn11 inh conf 75*, MMP-2 inh -20 and Thrombin inh 75*.
CCOC(=O)C(N=Nc1nn[nH]n1)C(C)=O (stereo not given) was read as Myeloid diff MLP inactive, HNF4A DNA FP -2 and Rpn11 inh 1.
Screening O=C(COc1ccc(S(=O)(=O)N2CCCC2)cc1)N1CCCC1 returned TPT1 inhibitor -1, Myeloid diff MLP inactive, HNF4A DNA FP 2 and Rpn11 inh 5.
COc1cccc(/C=N/Nc2ncccc2[N+](=O)[O-])c1OC was read as TPT1 inhibitor -3, Myeloid diff MLP inactive, HNF4A DNA FP 2 and Rpn11 inh 2.
`CC(=O)N(C)c1cccc([N+](=O)[O-])c1` gave TPT1 inhibitor 2, Myeloid diff MLP inactive, HNF4A DNA FP -3 and Rpn11 inh 4.
`CCCCCCc1cc2cc(C(=O)Nc3ccccc3OC)c(=O)oc2cc1O` gave TPT1 inhibitor -2, Myeloid diff MLP inactive, HNF4A DNA FP 1 and Rpn11 inh -3.
For Cc1ccc2c(c1)C(=O)N1[C@H]3c4cc(Cl)ccc4OC[C@@H]3[C@H](c3ccccc3)[C@]1(C)C(=O)N2 the results were Myeloid diff MLP inactive, HNF4A DNA FP 2 and Rpn11 inh 2.
`CCCSc1nnc(NC(=O)c2sc3nc(-c4cccs4)ccc3c2N)s1` gave TPT1 inhibitor 66*, Myeloid diff MLP inactive, HNF4A DNA FP 33, Rpn11 inh 76*, caTPT1 confirm 23, RNase T1 inh 28*, Rpn11 inh conf 61*, MMP-2 inh -32 and Thrombin inh 14.
Cc1cc(O)c(C(C)C)cc1N=Nc1ccccc1C(=O)O was read as TPT1 inhibitor 26*, Myeloid diff MLP inactive, HNF4A DNA FP 19, Rpn11 inh 41*, caTPT1 confirm 31*, RNase T1 inh 48*, Rpn11 inh conf 23, MMP-2 inh -20 and Thrombin inh 27.
`NC(=O)c1ccc(NC(=O)COC(=O)/C=C/c2cn(-c3ccccc3)nc2-c2cccnc2)cc1` gave TPT1 inhibitor 47*, Myeloid diff MLP inactive, HNF4A DNA FP 36, Rpn11 inh 50*, caTPT1 confirm 52*, RNase T1 inh 66*, Rpn11 inh conf 38, MMP-2 inh -12 and Thrombin inh 18.
Cc1csc(NC(=O)CCCNC(=O)c2ccc(Cl)cc2)n1 was read as Myeloid diff MLP inactive, HNF4A DNA FP 4 and Rpn11 inh 1.
`CC1(C(=O)NC2CCCCCCC2)CC1(Cl)Cl` (stereo not given) gave TPT1 inhibitor -1, Myeloid diff MLP inactive, HNF4A DNA FP 3 and Rpn11 inh 5.
Screening CCOC1=C/C(=C/c2c(N)n3nc(S(=O)(=O)CC)sc3nc2=O)C=CC1=O returned TPT1 inhibitor 28*, Myeloid diff MLP inactive, HNF4A DNA FP 22, Rpn11 inh 74*, caTPT1 confirm 56*, RNase T1 inh 59*, Rpn11 inh conf 65*, MMP-2 inh -8 and Thrombin inh 46*.
O=[N+]([O-])c1ccc(N/N=C/c2cccc(O)c2)cc1 was read as TPT1 inhibitor 45*, Myeloid diff MLP inactive, HNF4A DNA FP 14, Rpn11 inh 46*, caTPT1 confirm 55*, RNase T1 inh 66*, Rpn11 inh conf 19, MMP-2 inh 25 and Thrombin inh 11.
`O=C1CN(C(=O)c2ccc(Cl)c(S(=O)(=O)N3CCc4ccccc43)c2)c2ccccc2N1` gave TPT1 inhibitor 1, Myeloid diff MLP inactive, HNF4A DNA FP 2 and Rpn11 inh 20.
For CCOC(=O)c1c(NC(=O)CC)sc(C(C)=O)c1C the results were TPT1 inhibitor 0, Myeloid diff MLP inactive, HNF4A DNA FP 1 and Rpn11 inh 2.
For CC(C)C[C@H]1CN(CCCC[C@H]2CNC(=O)C(=O)N2CCC2CCCCC2)C(=O)C(=O)N1CC1CCCCC1 the results were Myeloid diff MLP inactive and HNF4A DNA FP 1.
